According to the supplement of paper PMC10849652:
Of roughly 7,900 targets only a part is listed; those with a hit were picked by preference. About 0.6% of all pairs of compound and target were hits.

Columns and labels:
Assay in all cases: log2 fold change, soluble protein after heating vs DMSO (PISA); higher = thermal stabilisation; K562 cells, 10 uM, 30 min; active = over 0.2 and 3.5 SD of the protein, either way, in both replicates (recomputed)
erlotinib = compound: C#Cc1cccc(Nc2ncnc3cc(OCCOC)c(OCCOC)cc23)c1 [erlotinib]
How it was run: (§1)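 Values are thermal stability changes relative to control samples and are taken from duplicates. They are stated as log2 fold changes. Before quantification by TMTpro 16plex LC-MS/MS with equalised channel sums, K562 cells at 2×10^6 cells/mL were treated with 10 μM compound for 30 min, heated in aliquots for 3 min across 48°C-58°C, pooled, extracted in PBS with 0.5% NP-40 at 4°C, and centrifuged at 21,000xg for 90 min to give the soluble supernatant.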

[1] = compound: C/C(=N\NC(=O)C1=CC(=CC=C1)S(=O)(=O)N2CCOCC2)/C3=C(C=CC(=C3)Cl)O
How it was run: as §1

[2] = compound: C1=CC(=C(C=C1Cl)C2=NC3=NC=CN=C3C(=N2)NC4=CC=NC=C4)F
How it was run: as §1

[3] = compound: C1=CC(=CC=C1C2=NC3=C(N2)C=C(C=C3)C(=O)N)OC4=CC=C(C=C4)Cl
How it was run: as §1

[4] = compound: C1=CC2=C(C=CC(=C2)/C=C\3/C(=O)NC(=NCC4=CC=CS4)S3)N=C1
How it was run: as §1

[5] = compound: C1=CC2=NC=CN=C2C=C1/C=C/3\C(=O)NC(=O)S3
How it was run: as §1

[6] = compound: C1=CC=C(C=C1)C2=NC(=C(N2)C3=CC=NC=C3)C4=CC(=C(C=C4)Cl)O
How it was run: as §1

[7] = compound: C1=CC=C2C(=C1)C3=NNC4=CC=CC(=C43)C2=O
How it was run: as §1

[8] = compound: C1CCN(C1)C(=O)NC2=CC=CC(=C2)NC3=NC=C(C(=N3)NCCC4=CN=CN4)Br
How it was run: as §1

[9] = compound: C1CN(CCC1(CC2=CC=C(C=C2)Cl)N)C3=NC=NC4=C3C=CN4
How it was run: as §1

Measured: log2 fold change

ERCC2 (UniProt P18074)
Chain of UniProt P18074 (P18074 whole entry, looked up): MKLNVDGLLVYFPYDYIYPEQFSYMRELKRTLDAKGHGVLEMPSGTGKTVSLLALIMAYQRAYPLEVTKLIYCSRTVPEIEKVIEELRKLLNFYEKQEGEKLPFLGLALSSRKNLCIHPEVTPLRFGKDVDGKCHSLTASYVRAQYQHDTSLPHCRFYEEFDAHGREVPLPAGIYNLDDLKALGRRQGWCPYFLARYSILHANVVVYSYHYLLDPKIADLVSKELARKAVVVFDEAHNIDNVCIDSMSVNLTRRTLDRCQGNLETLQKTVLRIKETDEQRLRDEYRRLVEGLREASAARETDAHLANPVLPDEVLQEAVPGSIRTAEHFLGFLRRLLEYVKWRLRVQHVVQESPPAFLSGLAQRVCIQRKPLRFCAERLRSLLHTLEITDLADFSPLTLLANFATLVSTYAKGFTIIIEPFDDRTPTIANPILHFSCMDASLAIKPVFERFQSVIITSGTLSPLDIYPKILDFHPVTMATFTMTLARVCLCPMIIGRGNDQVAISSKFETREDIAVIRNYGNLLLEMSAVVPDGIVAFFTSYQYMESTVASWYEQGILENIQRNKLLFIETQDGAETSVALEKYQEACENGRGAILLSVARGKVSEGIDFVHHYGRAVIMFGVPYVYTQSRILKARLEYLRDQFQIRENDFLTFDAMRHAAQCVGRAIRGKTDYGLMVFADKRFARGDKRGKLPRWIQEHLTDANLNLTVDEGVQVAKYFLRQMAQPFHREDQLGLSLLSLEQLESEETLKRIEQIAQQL
inactive: erlotinib 0.04 | [1] 0.049 | [2] 0.2 | [3] 0.033 | [4] 0.041 | [5] -0.051 | [6] 0.014 | [7] -0.054 | [8] -0.005 | [9] 0.036

DHRS1 (UniProt Q96LJ7)
inactive: erlotinib -0.045 | [2] -0.02 | [3] -0.105 | [4] 0.353 | [5] -0.034 | [7] -0.163 | [8] -0.163 | [9] -0.021
active: [1] 0.995 | [6] 0.813

EEA1 (UniProt Q15075)
inactive: erlotinib 0 | [1] -0.016 | [2] 0.046 | [3] 0.003 | [4] 0.01 | [5] 0.046 | [6] -0.046 | [7] -0.031 | [8] 0.009 | [9] 0.05

DNAJC7 (UniProt Q99615)
inactive: erlotinib 0.02 | [1] 0.065 | [2] 0.061 | [3] -0.002 | [4] 0.014 | [5] 0.024 | [6] 0.013 | [7] 0.023 | [8] 0.005 | [9] -0.043

EXOC8 (UniProt Q8IYI6)
inactive: erlotinib 0.048 | [1] 0.144 | [2] -0.042 | [3] -0.056 | [4] 0.05 | [5] 0.017 | [6] -0.012 | [7] 0.001 | [8] -0.053 | [9] -0.054

DYNC1I2 isoform 5 (UniProt Q13409)
inactive: erlotinib -0.009 | [1] -0.016 | [2] -0.033 | [3] 0.003 | [4] 0.025 | [5] -0.006 | [6] 0.057 | [7] 0.016 | [8] 0.007 | [9] 0.018

FAF2 (UniProt Q96CS3)
Chain of UniProt Q96CS3 (Q96CS3 whole entry, looked up): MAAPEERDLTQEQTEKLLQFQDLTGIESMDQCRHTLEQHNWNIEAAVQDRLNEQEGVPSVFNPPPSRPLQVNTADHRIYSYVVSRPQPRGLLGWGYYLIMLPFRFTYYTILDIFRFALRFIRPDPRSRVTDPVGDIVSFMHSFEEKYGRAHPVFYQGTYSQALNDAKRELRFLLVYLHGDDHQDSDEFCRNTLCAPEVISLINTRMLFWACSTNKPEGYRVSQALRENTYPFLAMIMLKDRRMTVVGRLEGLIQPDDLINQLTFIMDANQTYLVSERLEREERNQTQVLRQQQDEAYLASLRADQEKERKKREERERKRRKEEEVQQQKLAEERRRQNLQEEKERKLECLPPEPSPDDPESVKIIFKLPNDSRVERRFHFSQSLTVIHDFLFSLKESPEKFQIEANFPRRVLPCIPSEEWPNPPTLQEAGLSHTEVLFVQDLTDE
inactive: erlotinib 0.009 | [1] 0.078 | [2] -0.003 | [3] 0.02 | [4] 0.049 | [5] 0.03 | [6] 0.15 | [7] 0.009 | [8] 0.035 | [9] 0.004

ERLIN2 (UniProt O94905)
inactive: erlotinib -0.073 | [1] -0.075 | [2] -0.054 | [3] -0.014 | [4] -0.012 | [5] 0.027 | [6] 0.021 | [7] -0.054 | [8] -0.002 | [9] -0.097

ERCC6 (UniProt Q03468)
inactive: erlotinib -0.036 | [1] 0.06 | [2] 0.028 | [3] -0.063 | [4] -0.096 | [5] -0.224 | [6] -0.052 | [7] 0.003 | [8] -0.065 | [9] 0.106

DBN1 isoform 3 (UniProt Q16643)
inactive: erlotinib -0.095 | [1] -0.047 | [2] -0.028 | [3] 0.039 | [4] -0.074 | [5] 0.02 | [6] 0.021 | [7] -0.029 | [8] 0.089 | [9] 0.041

EIF2S3 (UniProt P41091)
inactive: erlotinib -0.028 | [1] -0.041 | [2] -0.18 | [3] -0.004 | [4] -0.023 | [5] -0.006 | [6] -0.037 | [7] 0.015 | [8] -0.023 | [9] -0.06

DHX36 (UniProt Q9H2U1)
Chain of UniProt Q9H2U1 (Q9H2U1 whole entry, looked up): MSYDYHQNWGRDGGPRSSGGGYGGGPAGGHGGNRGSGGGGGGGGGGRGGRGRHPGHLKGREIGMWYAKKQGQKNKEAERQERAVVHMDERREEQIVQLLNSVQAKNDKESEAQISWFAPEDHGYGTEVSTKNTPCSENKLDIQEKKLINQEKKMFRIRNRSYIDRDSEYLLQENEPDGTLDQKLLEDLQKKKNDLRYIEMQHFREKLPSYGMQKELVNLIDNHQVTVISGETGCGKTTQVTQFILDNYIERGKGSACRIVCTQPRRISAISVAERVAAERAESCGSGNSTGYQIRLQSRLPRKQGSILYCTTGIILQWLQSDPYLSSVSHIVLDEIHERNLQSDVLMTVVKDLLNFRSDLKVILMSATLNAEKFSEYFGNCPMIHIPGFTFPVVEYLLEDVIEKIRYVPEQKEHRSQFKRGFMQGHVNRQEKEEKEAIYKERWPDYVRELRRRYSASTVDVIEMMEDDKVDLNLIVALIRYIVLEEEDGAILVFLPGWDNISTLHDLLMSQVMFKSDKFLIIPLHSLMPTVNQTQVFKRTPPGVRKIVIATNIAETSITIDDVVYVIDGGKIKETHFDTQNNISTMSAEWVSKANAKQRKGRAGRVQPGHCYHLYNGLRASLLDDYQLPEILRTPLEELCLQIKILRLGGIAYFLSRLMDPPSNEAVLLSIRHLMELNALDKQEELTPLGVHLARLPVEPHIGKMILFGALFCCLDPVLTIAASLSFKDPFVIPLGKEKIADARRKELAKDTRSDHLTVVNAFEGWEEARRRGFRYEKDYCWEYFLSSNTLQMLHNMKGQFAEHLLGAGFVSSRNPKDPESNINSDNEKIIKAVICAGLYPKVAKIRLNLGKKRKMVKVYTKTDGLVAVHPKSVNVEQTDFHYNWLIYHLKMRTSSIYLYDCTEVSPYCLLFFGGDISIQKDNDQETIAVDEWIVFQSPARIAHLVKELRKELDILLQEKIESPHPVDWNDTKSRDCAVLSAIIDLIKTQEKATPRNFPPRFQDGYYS
inactive: erlotinib -0.089 | [1] 0.013 | [2] -0.08 | [3] 0.031 | [4] -0.072 | [5] 0.011 | [6] 0.044 | [7] -0.023 | [8] 0.047 | [9] -0.066

E2F4 (UniProt Q16254)
Chain of UniProt Q16254 (Q16254 whole entry, looked up): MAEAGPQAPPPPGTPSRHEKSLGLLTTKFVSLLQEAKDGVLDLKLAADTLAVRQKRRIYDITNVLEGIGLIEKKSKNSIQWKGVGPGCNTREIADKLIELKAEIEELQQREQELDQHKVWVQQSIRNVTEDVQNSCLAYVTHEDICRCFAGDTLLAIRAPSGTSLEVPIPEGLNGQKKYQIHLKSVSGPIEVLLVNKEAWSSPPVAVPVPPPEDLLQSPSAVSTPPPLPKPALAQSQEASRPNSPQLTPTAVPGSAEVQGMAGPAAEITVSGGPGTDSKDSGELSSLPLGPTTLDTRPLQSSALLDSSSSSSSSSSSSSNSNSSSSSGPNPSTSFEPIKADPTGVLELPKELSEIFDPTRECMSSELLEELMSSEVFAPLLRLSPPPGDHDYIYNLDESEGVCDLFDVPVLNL
inactive: erlotinib 0.021 | [1] -0.003 | [2] 0.019 | [3] -0.003 | [4] 0.029 | [5] 0.043 | [6] -0.064 | [7] -0.02 | [8] -0.071 | [9] -0.022

FAM177A1 isoform 2 (UniProt Q8N128)
inactive: erlotinib 0.048 | [1] 0.042 | [2] 0.038 | [3] 0.023 | [4] 0.036 | [5] 0.02 | [6] 0.024 | [7] -0.037 | [8] 0.109 | [9] 0.044

DDX11 (UniProt Q96FC9)
inactive: erlotinib 0.019 | [1] -0.041 | [2] 0.087 | [3] 0.005 | [4] 0.029 | [5] 0.034 | [6] 0.215 | [7] -0.027 | [8] 0.032 | [9] 0.072

ESYT1 isoform 2 (UniProt Q9BSJ8)
Chain of UniProt Q9BSJ8 (Q9BSJ8 whole entry, looked up): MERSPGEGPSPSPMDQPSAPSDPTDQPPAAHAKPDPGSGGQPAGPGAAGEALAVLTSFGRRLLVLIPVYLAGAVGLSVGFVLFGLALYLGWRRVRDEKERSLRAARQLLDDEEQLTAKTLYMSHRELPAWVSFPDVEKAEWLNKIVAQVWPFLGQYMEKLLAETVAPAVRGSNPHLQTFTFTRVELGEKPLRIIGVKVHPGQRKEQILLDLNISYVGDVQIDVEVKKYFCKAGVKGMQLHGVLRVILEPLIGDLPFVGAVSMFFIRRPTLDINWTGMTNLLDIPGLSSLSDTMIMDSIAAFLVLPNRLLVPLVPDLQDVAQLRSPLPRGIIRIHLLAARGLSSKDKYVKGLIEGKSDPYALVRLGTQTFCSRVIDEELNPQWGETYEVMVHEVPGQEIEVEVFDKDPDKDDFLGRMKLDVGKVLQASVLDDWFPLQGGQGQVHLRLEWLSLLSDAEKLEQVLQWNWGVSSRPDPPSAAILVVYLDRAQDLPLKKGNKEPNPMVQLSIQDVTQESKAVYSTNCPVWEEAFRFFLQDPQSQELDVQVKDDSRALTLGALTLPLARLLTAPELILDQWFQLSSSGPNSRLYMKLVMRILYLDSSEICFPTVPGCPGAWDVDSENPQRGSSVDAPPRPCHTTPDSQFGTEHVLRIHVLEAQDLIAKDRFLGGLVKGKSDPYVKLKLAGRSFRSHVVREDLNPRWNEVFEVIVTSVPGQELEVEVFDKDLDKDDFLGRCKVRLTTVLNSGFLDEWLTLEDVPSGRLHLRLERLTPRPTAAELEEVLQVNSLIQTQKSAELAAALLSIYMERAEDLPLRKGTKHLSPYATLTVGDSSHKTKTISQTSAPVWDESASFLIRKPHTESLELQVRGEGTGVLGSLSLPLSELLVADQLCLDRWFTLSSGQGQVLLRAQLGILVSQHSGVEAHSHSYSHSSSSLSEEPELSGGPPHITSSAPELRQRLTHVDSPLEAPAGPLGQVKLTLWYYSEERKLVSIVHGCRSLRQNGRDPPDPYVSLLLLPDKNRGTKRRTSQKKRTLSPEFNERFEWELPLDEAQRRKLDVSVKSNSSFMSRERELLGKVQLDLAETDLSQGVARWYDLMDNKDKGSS
inactive: erlotinib 0.039 | [1] 0.081 | [2] -0.016 | [3] -0.05 | [4] 0.035 | [5] -0.069 | [6] -0.042 | [7] 0.043 | [8] -0.11 | [9] -0.092

DNAJB12 (UniProt Q9NXW2)
Chain of UniProt Q9NXW2 (Q9NXW2 whole entry, looked up): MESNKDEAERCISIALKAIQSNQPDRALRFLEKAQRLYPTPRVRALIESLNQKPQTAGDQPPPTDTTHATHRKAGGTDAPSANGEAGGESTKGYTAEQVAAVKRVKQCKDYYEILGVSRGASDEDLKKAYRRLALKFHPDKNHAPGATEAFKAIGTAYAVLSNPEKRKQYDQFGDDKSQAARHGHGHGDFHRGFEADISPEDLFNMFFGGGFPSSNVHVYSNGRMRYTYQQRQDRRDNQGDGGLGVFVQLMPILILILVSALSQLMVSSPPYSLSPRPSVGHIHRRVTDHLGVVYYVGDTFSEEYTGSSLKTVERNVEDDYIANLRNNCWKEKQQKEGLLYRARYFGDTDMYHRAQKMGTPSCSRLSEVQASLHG
inactive: erlotinib -0.039 | [1] -0.001 | [2] 0.003 | [3] 0.102 | [4] 0.004 | [5] 0.032 | [6] 0.006 | [7] -0.064 | [8] 0.044 | [9] 0.033

DNAH11 (UniProt Q96DT5)
inactive: erlotinib -0.252 | [1] -0.237 | [2] 0.001 | [3] 0.085 | [4] 0.012 | [5] -0.023 | [6] -0.28 | [7] -0.001 | [8] 0.125 | [9] 0.119

ELOVL1 (UniProt Q9BW60)
inactive: erlotinib -0.022 | [1] 0.019 | [2] -0.01 | [3] -0.059 | [4] 0.036 | [5] 0.011 | [6] 0.069 | [7] -0.11 | [8] -0.124 | [9] 0.014

CTSV (UniProt O60911)
inactive: erlotinib 0.043 | [1] -0.105 | [2] 0.023 | [3] -0.054 | [4] 0.035 | [5] -0.004 | [6] 0.024 | [7] 0.023 | [8] 0.04 | [9] 0.022

DCTPP1 (UniProt Q9H773)
inactive: erlotinib 0.01 | [1] -0.07 | [2] 0.14 | [3] -0.039 | [4] -0.073 | [5] 0.035 | [6] 0.194 | [7] 0.012 | [8] -0.021 | [9] -0.054

EFL1 (UniProt Q7Z2Z2)
inactive: erlotinib 0 | [1] 0.051 | [2] 0.027 | [3] 0.002 | [4] 0.013 | [5] 0.002 | [6] 0.053 | [7] 0.043 | [8] 0.027 | [9] 0.013

DCAF16 (UniProt Q9NXF7)
inactive: erlotinib 0.051 | [1] 0.042 | [2] 0.036 | [3] 0 | [4] -0.034 | [5] -0.002 | [6] -0.001 | [7] 0.048 | [8] 0.039 | [9] -0.127

DDOST (UniProt P39656)
Chain of UniProt P39656 (P39656 whole entry, looked up): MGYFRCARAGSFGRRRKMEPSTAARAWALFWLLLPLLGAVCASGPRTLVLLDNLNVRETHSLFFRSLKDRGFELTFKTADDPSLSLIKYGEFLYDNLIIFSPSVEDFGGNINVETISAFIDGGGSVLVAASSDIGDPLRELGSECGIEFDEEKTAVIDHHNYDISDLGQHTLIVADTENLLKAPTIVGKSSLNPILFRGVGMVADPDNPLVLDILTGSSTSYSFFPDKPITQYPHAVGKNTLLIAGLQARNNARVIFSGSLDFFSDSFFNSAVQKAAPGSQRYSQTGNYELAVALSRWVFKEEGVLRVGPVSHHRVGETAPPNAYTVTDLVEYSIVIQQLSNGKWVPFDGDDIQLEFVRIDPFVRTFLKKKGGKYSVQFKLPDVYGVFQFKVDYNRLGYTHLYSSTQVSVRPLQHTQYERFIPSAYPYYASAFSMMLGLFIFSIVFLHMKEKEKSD
active: [6] 0.253
inactive: erlotinib -0.033 | [1] 0.003 | [2] 0.004 | [3] -0.014 | [4] -0.085 | [5] 0.014 | [7] 0.012 | [8] -0.002 | [9] -0.003

DENND10 (UniProt Q8TCE6)
inactive: erlotinib -0.01 | [1] -0.005 | [2] -0.049 | [3] -0.08 | [4] -0.051 | [5] 0.018 | [6] 0 | [7] -0.04 | [8] 0.063 | [9] 0.083

FAM117A (UniProt Q9C073)
Chain of UniProt Q9C073 (Q9C073 whole entry, looked up): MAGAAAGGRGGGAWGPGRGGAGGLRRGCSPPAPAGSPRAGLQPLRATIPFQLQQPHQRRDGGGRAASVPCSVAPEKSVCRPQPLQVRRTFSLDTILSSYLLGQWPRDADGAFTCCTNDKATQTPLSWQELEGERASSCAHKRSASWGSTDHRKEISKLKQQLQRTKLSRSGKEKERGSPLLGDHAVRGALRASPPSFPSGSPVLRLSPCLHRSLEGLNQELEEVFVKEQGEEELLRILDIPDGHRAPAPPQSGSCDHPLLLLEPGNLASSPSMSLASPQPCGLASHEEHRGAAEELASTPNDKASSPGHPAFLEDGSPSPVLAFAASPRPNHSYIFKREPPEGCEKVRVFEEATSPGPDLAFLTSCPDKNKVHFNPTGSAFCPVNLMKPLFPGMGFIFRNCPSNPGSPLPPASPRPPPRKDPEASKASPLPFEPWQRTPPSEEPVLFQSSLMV
inactive: erlotinib 0.127 | [1] 0.054 | [2] -0.056 | [3] 0.053 | [5] -0.101 | [6] -0.041 | [7] -0.129 | [8] -0.143 | [9] -0.121
active: [4] -0.279

DDX4 (UniProt Q9NQI0)
inactive: erlotinib 0.576 | [1] -0.071 | [2] -0.23 | [3] -0.056 | [4] 0.006 | [5] 0 | [6] -0.305 | [7] 0.006 | [8] 0.053 | [9] -0.273
